Most compounds without a hit are left out; they make up all but 19% or so of the library.
DT40 TDP1 CPT: DT40-hTDP1 cell growth loss with CPT; chicken DT40 Tdp1-/-;hTDP1 cells + 20 nM CPT, ATP luminescence, 48 h; Potency, µM (highest dose often 46.2 µM), without a hit: at the top dose activity change, negative = growth inhibition, most hits filed as inhibitors; hit rate 12% among 420,000; further: potency means the concentration at half of the fitted maximal effect; nearly all actives have a fitted effect of over 55% in size
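Cell growth measured by CellTiter-Glo luminescence after a minimum 48 h, 37 C compound exposure with 20 nM CPT in Tdp1-knockout DT40 cells stably expressing hTDP1, seeded 400/well; qHTS titration format.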
HT1080 IDH1KD tx: HT-1080 IDH1 knockdown cell toxicity (counter line); hit rate 2% among 360,000; AID 686971; Potency, µM (highest dose often 46.1 µM), without a hit: at the highest dose activity, negative = toxicity, usual class: cytotoxic; HT-1080 IDH1 knockdown viability, ATP luminescence, 48 h;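 further: potency means the concentration at half of the fitted maximal effect; 0% = DMSO wells and -100% = cell-free medium wells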
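CellTiter-Glo luminescence after 48 h compound exposure at 37 degrees C of IDH1-knockdown HT-1080 cells in 5% FBS RPMI. %Activity scaled between DMSO wells and cell-free media wells, with curves fitted and assigned curve classes.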
HT1080NT lethal: kills 2HG-producing HT-1080-NT fibrosarcoma cells | HT-1080-NT fibrosarcoma viability, CellTiter-Glo ATP luminescence, 48 h | Potency, µM (top dose mostly 46.1 µM), for inactives: at the top dose activity, negative = less viability, actives largely listed as cytotoxic | hit rate 1.6% among 360,000;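 further: NT is the 2HG producing partner of a matched IDH1 knockdown line; potency means the concentration at half of the fitted maximal effect; 0% = DMSO-treated cells and -100% = media-only wells without cells; nearly all actives have a fitted effect of over 55% in size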
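HT-1080-NT; 750 cells/well; 5% FBS RPMI; 48 h compound, 37 degrees C; CellTiter-Glo luminescence; curve fitting and curve-class assignment.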
IL-1B inflam inh: inhibitors of inflammasome signaling (IL-1 beta secretion). THP-1 LPS/ATP IL-1B secretion, AlphaLISA, 16 h; hits give low values. activity change, % at 57.5 µM. hit rate 4.7% among 360,000. AID 743279; in the data active means activity change below about -50%; inconclusive means mostly about -30% to -49%
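Secreted IL-1B measured by AlphaLISA bead assay after 16 h compound exposure of THP-1 cells; compounds (final up to 57.5 uM) added 1 h before LPS (250 ng/mL) and ATP (1.25 mM) stimulation; lower signal means less secretion.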
TDP1 cell noCPT: qHTS for Inhibitors of human tyrosyl-DNA phosphodiesterase 1 (TDP1): qHTS in cells in absence of CPT | DT40 Tdp1-/- hTDP1 cells, no CPT, ATP luminescence, 48 h | Potency, µM (series often up to 46.2 µM), for the others: top-dose activity change, negative = growth inhibition, hits mostly inhibitors | hit rate 15% among 420,000; further: potency means the concentration at half of the fitted maximal effect; nearly all actives have a fitted effect of over 55% in size
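DT40 Tdp1-/-;hTDP1 cells, no CPT (DMSO vehicle only), 400 cells/well; compounds pin-transferred; ≥48 hr, 37 °C; CellTiter-Glo 30 min RT dark, luminescence read.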
* hit, by the source's call; i = inactive; ? = inconclusive; / = not tested or not shown; [ ] = dose if it differs, or a comment. Unless noted, the call rests on the fitted dose curve; in most records, active means well fitted curve in the direction sought with a large enough effect; inconclusive means small, poorly fitted or top-dose-only effect, or another doubt; inactive means no such curve, though single readings can be large; an effect the other way counts as inactive or inconclusive. Unless noted, on the % scale 0 is the no-effect control and ±100 the full control effect.

SMILES | DT40 TDP1 CPT | HT1080 IDH1KD tx | HT1080NT lethal | IL-1B inflam inh | TDP1 cell noCPT
COc1ccccc1NC(=O)c1cc(Cl)ccc1NC(=O)c1ccco1 | -10% | -24% | -13% | -4 | -24%
Cc1sc2ncnc(N3CCC(C(=O)Nc4nc(-c5ccc(F)cc5)cs4)CC3)c2c1C | ? | -22% | -2% | 14 | 16µM*
COc1ccc(NC(=O)NC(C)C2CC3CCC2C3)cc1 (stereo not drawn) | 11% | -10% | 14% | -80* | -16%
COc1ccc(OC)c(-c2csc(N(C)C(=O)Cc3ccccc3)n2)c1 | 10% | 1% | 0% | ? | -19%
COc1ccc(N(CC(=O)N2CCN(Cc3ccccc3)CC2)S(=O)(=O)c2ccccc2)cc1 | ? | 0% | 4% | -7 | ?
COc1ccc(/C=N/N2C(=O)CSC2=S)cc1 | ? | 18% | -2% | 4 | ?
CCn1c(C)[n+](CCOCC[n+]2c(C)n(CC)c3cc(Cl)c(Cl)cc32)c2cc(Cl)c(Cl)cc21 | -3% | 4% | 11% | 10 | -20%
O=C(NN1CCOCC1)c1cc(-c2ccc(Br)s2)nc2ccccc12 | ? | 12% | 5% | 12 | ?
COc1ccc(CCNC(=S)Nc2cccc3ccccc23)cc1 | ? | 1% | 10% | -9 | 16µM*
Cn1ncc(Cl)c1C(=O)N1CCC(Cc2ccccc2)CC1 | -14% | -5% | 10% | ? | -10%
CCSc1nnc(NC(=O)c2cnccn2)s1 | -3% | -2% | 8% | 33 | -4%
c1ccc(COc2ccc(OCCCCN3CCCC3)cc2)cc1 | ? | -15% | -1% | -7 | 23µM*
CCOc1ccc(NC(=O)C(=O)NCCc2csc(-c3ccc(F)cc3)n2)cc1 | -22% | / | / | / | 9%
CCN1CCN(c2nc(Nc3ccc(OC)cc3)nc(N)c2[N+](=O)[O-])CC1 | ? | -1% | -4% | / | -28%
C=CCOc1c(CNC2CCCC2)cc(Cl)cc1OC | ? | -30% | -13% | -72* | ?
COc1ccc2c(c1)sc(=N)n2C | 18µM* | -16% | 12% | 6 | 18µM*
C(=N\Nc1nc(-c2ccccc2)cs1)/c1cccs1 | ? | -22% | -1% | ? | ?
O=S(=O)(c1ccc(-c2cnc(C3CC3)o2)cc1)N1CCN(c2ccccc2)CC1 | ? | -1% | 3% | 0 | ?
Cc1cc(C)c(NC(=O)CN(C)C(C)C(=O)N2CCc3ccccc32)c(C)c1 (stereo not drawn) | ? | 7% | 4% | 11 | ?
COc1ccc(-c2nc(C(=O)O)cs2)cc1OC | 3% | 6% | -6% | -4 | -12%
Oc1c(N=NC(=S)Nc2ccccc2F)c2ccccc2n1Cc1ccc(F)cc1 | 5.2µM* | -15% | -15% | -9 | 2.3µM*
CCOc1ccc(CNC(=O)C2CCN(C3=NS(=O)(=O)C(c4ccc(C)cc4)=C3CC)CC2)cc1 | 18µM* | / | / | / | ?
COc1cc2c(cc1OC)CN(CC(=O)Nc1cccc([N+](=O)[O-])c1)CC2 | ? | -10% | -9% | -19 | 16µM*
O=C(CCl)N(c1ccc(Cl)cc1)c1c[nH]c2ccccc12 | 1.8µM* | 4.6µM* | 7.3µM* | -109* | 1.8µM*
CC1=C(C(=O)N2CCCCCC2)CC(CC(=O)NCCCN(C)C)C(=O)N1Cc1ccc(F)cc1 (stereo not drawn) | -21% | 5% | 10% | 23 | -1%
SMILES | DT40 TDP1 CPT | HT1080 IDH1KD tx | HT1080NT lethal | IL-1B inflam inh | TDP1 cell noCPT
c1ccc(-c2nccc3ccccc23)cc1 | -4% | 10% | 8% | 25 | 3%
CNCCOc1ccccc1OC(C)C | -2% | -3% | 14% | 15 | 2%
CC(C)S(=O)(=O)NC(=O)C1(C)CCN1C(=O)Cc1ccccc1 (stereo not drawn) | 7% | 8% | 0% | 12 | -11%
CN(CC(=O)Nc1ccc(F)cc1)CC(=O)N1CCc2ccccc21 | -9% | 1% | 0% | -2 | ?
Cc1occc1C(=O)NCCCCNC(=O)c1ccoc1C | 3% | 6% | 12% | -14 | 0%
COc1ccc(/C=C/C(=O)NC2CCN(Cc3ccccc3)CC2)cc1OC | -8% | -17% | -1% | -8 | -5%
COc1ccc(C(CNc2ncnc3sccc23)N(C)C)cc1OC (stereo not drawn) | 0% | -5% | -24% | 18 | -22%
CC1CCC(C(O)(C(=O)c2ccccc2)c2ccccc2)C(=O)C1 (stereo not drawn) | ? | ? | -26% | -10 | ?
CCCC(=O)NC(c1ccccc1)c1c(O)ccc2ccccc12 (stereo not drawn) | ? | -15% | -5% | -26 | 8.2µM*
O=C(CNc1ccc2c(c1)OCO2)N/N=C\c1cn(Cc2ccccc2)c2ccccc12 | 18µM* | -20% | -15% | -6 | 23µM*
Cc1ccccc1OCc1nnc(SCc2cc(=O)c3ccc(C)c(C)c3[nH]2)n1C | ? | / | / | / | 16µM*
O=c1c2ccccc2n2c(-c3ccccc3F)nnc2n1CCc1ccccc1 | ? | / | / | / | 18µM*
CCOc1ccc(C(=O)Nc2ccccc2C#N)cc1[N+](=O)[O-] | 16µM* | -6% | 0% | -12 | ?
CCc1cc(=O)oc2c3c(cc(OCC(=O)NCc4ccncc4)c12)OC(C)(C)CC3 | 16µM* | -16% | -3% | -25 | 21µM*
CC1(Cc2ccc(C(F)(F)F)o2)C(=O)Nc2cc(-c3ccc(F)cc3F)ccc21 (stereo not drawn) | ? | ? | ? | -64* | 4.6µM*
CCCCCCCCCCCCCCCC(C)C1=NCCN1 (stereo not drawn) | ? | / | / | / | 1%
COc1ccccc1/C=C/C=N/n1c(COc2ccccc2)n[nH]c1=S | ? | 19% | 5% | 3 | 15µM*
O=C(NCCCN1CCN(c2ccccc2)CC1)c1nnc(Cc2c(F)cccc2Cl)o1 | 23µM* | / | / | / | 21µM*
